Molecules are shown by their SMILES. The whole screen tested about 39,000 compounds, of which about 500 (1.3%) were called active. The entries come from a sample that favours actives as a whole.

This test relates to S. aureus RN4220. As to the kind of experiment: growth inhibition call (relative growth <= 0.2). As to conditions: 50 µM.
`NNC(=O)[C@@H]1C(c2ccccc2)[C@H]1C(=O)NN` (some centres undefined): the growth inhibition call was “inactive”.

Regarding `CCC[C@@H]1C[C@@H](C(=O)N[C@H]([C@H]2O[C@H](SC)[C@H](O)[C@@H](O)[C@H]2O)[C@H](C)O)N(C)C1`, the growth inhibition call was “active”.

As to `C[C@H](CO)N1C[C@H](C)[C@@H](CN(C)Cc2ccc(Cl)c(Cl)c2)Oc2c(NS(=O)(=O)c3ccccc3)cccc2C1=O`, the growth inhibition call is “inactive”.

Turning to `COC1(NC(=O)CSCC#N)C(=O)N2C(C(=O)[O-])=C(CSc3nnnn3C)CSC21.[Na+]` (centres undefined), the growth inhibition call was “active”.

For `COc1ccc(CN(C)C[C@H]2Oc3ccc(NC(=O)Cn4cnnn4)cc3C(=O)N([C@@H](C)CO)C[C@H]2C)cc1`, the growth inhibition call was “inactive”.

As for `CO[C@H](CN(C)C(=O)Nc1ccc(C(F)(F)F)cc1)[C@H](C)CN(Cc1ccccc1Cl)[C@H](C)CO`, the growth inhibition call is “inactive”.

Consider `Cc1ccc(S(=O)(=O)N(C)C[C@H]2Oc3ccc(NC(=O)Nc4cccc5ccccc45)cc3C(=O)N([C@@H](C)CO)C[C@@H]2C)cc1`, for which the growth inhibition call was “inactive”.

With `CC(C)C1=CC2=CCC3C(C)(C(=O)O)CCCC3(C)C2CC1` (centres undefined), the growth inhibition call was “active”.

On to `C[C@@H]1CN([C@H](C)CO)C(=O)c2cccc(NC(=O)C3CCCCC3)c2O[C@@H]1CN(C)C(=O)Nc1ccc(C(F)(F)F)cc1`, for which the growth inhibition call was “active”.

Turning to `C[C@H](CO)N1C[C@H](C)[C@H](CN(C)C(=O)CN(C)C)Oc2cc(C#Cc3ccc(F)cc3)ccc2S1(=O)=O`, the growth inhibition call is “inactive”.

On to `CCCCc1nn(-c2ccccc2C(F)(F)F)c(=O)n1Cc1ccc(-c2ccccc2S(=O)(=O)NC(=O)c2sccc2C)cc1`, for which the growth inhibition call was “active”.

In the case of `C[C@@H]1CN([C@H](C)CO)C(=O)c2cccc(NC(=O)Nc3ccc(C(F)(F)F)cc3)c2O[C@H]1CN(C)CC1CCCCC1`, the growth inhibition call was “inactive”.

As to `CN(C)C(=O)C[C@@H]1CC[C@@H](NC(=O)C2CC2)[C@@H](CO)O1`, the growth inhibition call is “inactive”.

Turning to `CC(C)NC(=O)N(C)C[C@H]1Oc2ccc(NC(=O)Cc3ccccc3)cc2C(=O)N([C@H](C)CO)C[C@@H]1C`, the growth inhibition call is “inactive”.

`CO[C@@H]1CN(C)C(=O)c2cc(NS(=O)(=O)CC(F)(F)F)ccc2OC[C@H](C)N(Cc2ccccn2)C[C@H]1C`: the growth inhibition call was “inactive”.

With `C[C@@H]1CN([C@@H](C)CO)C(=O)c2cc(NC(=O)Nc3ccc(C(F)(F)F)cc3)ccc2O[C@@H]1CN(C)Cc1ccccc1`, the growth inhibition call was “inactive”.

On to `COc1cccc2c1C(=O)c1c(O)c3c(c(O)c1C2=O)CC(O)(C(C)=O)CC3OC1CC(N)C(O)C(C)O1.Cl` (centres undefined), for which the growth inhibition call was “inactive”.

`O=C(C[C@H]1CC[C@H]2[C@@H](COC[C@@H](O)CN2C(=O)Nc2ccc(Cl)cc2)O1)NCCc1ccncc1`: the growth inhibition call was “inactive”.

On to `O=C1OC(c2cc(I)c(O)c(I)c2)(c2cc(I)c(O)c(I)c2)c2ccccc21`, for which the growth inhibition call was “inactive”.

In the case of `C[C@@H]1CN([C@H](C)CO)S(=O)(=O)c2ccc(C#C[C@@H](C)O)cc2O[C@@H]1CN(C)C(=O)c1ccncc1`, the growth inhibition call was “inactive”.

Consider `Cc1onc(-c2ccccc2Cl)c1C(=O)NC1C(=O)N2C1SC(C)(C)C2C(=O)[O-].[Na+]` (centres undefined), for which the growth inhibition call is “active”.

Consider `O=C(C[C@@H]1CC[C@@H]2[C@H](COC[C@@H](O)CN2C(=O)Nc2ccc(Cl)cc2)O1)NCCc1ccncc1`, for which the growth inhibition call was “inactive”.

In the case of `CC1COc2c(C3(N)CC3)c(F)cc3c(=O)c(C(=O)O)cn1c23.CS(=O)(=O)O` (centres undefined), the growth inhibition call is “inactive”.

Consider `C[C@H]1CCCCO[C@H](CN(C)CC2CCCCC2)[C@@H](C)CN([C@@H](C)CO)C(=O)c2cc(NC(=O)Nc3cccc4ccccc34)ccc2O1`, for which the growth inhibition call was “inactive”.

For the compound `Cc1noc(C)c1S(=O)(=O)N(C)C[C@@H]1OCCCC[C@@H](C)Oc2ccc(NC(=O)Nc3ccc(C(F)(F)F)cc3)cc2C(=O)N([C@@H](C)CO)C[C@@H]1C`, the growth inhibition call was “inactive”.

Turning to `CCCCCCCCCCCCCCCC(=O)O[C@@H]1[C@@H](O)[C@@H](O)[C@@H]([C@H](NC(=O)[C@@H]2C[C@@H](CCC)CN2C)[C@H](C)Cl)O[C@@H]1SC`, the growth inhibition call is “inactive”.

On to `COc1cc(C)c(C(=O)O)c(O)c1`, for which the growth inhibition call is “inactive”.

In the case of `CC(C)CC#Cc1cnc2c(c1)C(=O)N([C@@H](C)CO)C[C@H](C)[C@@H](CN(C)C(=O)CCN1CCCCC1)O2`, the growth inhibition call was “inactive”.

In the case of `CS(=O)(=O)N1C[C@@H]2OCC[C@@H]2[C@H](C(=O)NCc2cccnc2)C1`, the growth inhibition call was “inactive”.

As for `CN1CCN(C(=O)C[C@H]2C[C@H]3c4cc(NC(=O)c5ccc6c(c5)OCO6)ccc4O[C@H]3[C@H](CO)O2)CC1`, the growth inhibition call is “inactive”.

In the case of `CCCN(C)C[C@H]1OCCCC[C@@H](C)Oc2ccc(NC(=O)Nc3ccc(F)cc3)cc2C(=O)N([C@@H](C)CO)C[C@H]1C`, the growth inhibition call was “active”.

In the case of `Cc1c[nH]c2ccccc12`, the growth inhibition call was “inactive”.

Take `CC(C)(Sc1cc(C(C)(C)C)c(O)c(C(C)(C)C)c1)Sc1cc(C(C)(C)C)c(OCC(=O)O)c(C(C)(C)C)c1`: the growth inhibition call was “active”.

As for `Cc1ccc(S(=O)(=O)N(C)C[C@H]2OCCCC[C@@H](C)Oc3ccc(NC(=O)CCCCCC(=O)Nc4ccccc4N)cc3C(=O)N([C@H](C)CO)C[C@@H]2C)cc1`, the growth inhibition call is “inactive”.
